Structures can show the parent of a compound that is named as a salt. In all, about 2,800 compounds were measured (“cell viability relative to vehicle”: median about 1.1, lowest 2% from about 0.19 on). The full list was thinned out, with the lowest values kept by preference.

This experiment concerns NCI-H2228 parental. Put plainly: cell viability relative to vehicle (fraction of vehicle); NCI-H2228 is an ALK-positive lung cancer line and DTP means drug-tolerant persister; higher = less growth inhibition. As to conditions: 100 nM; treatment time 6 days. In short, it runs like this:
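Values give cell viability as a fraction of vehicle-treated cells. Parental and drug-tolerant persister NCI-H2228 cells (persisters made with 1000 nM of a targeted drug for 13 days) were exposed in 384-well plates to the 3114-agent TargetMol anti-cancer compound library at 100 nM, with DMSO as vehicle. ATP was then read after 6 days by the CellTiter-Glo 3D Cell Viability Assay.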
`C[C@H]1CCC/C=C/[C@@H]2C[C@H](O)C[C@H]2[C@H](O)/C=C/C(=O)O1` [Brefeldin A]: the cell viability was 0.0967.
The value for `CC1(C)C(C(=O)Nc2ccc(S(=O)(=O)c3ccc(NC(=O)C4C(C)(C)C4(C)C)cc3)cc2)C1(C)C` was 0.839; that for `O=C(O)CCCCCCCCCO` [10-Hydroxydecanoic Acid] was 1.17; that for `C[C@@]12C[C@@H](c3ccoc3)OC(=O)[C@@H]1CC[C@]1(C)[C@H]2[C@@H]2C=C[C@@]1(O)C(=O)O2` [Columbin] was 1.06.
In the case of `CN1[C@H]2C[C@H](OC(=O)[C@H](CO)c3ccccc3)C[C@@H]1[C@@H](O)C2` [Anisodamine] it was 1.1; in that of `Oc1cc(O)cc(/C=C/c2ccc(O)cc2O)c1` [Oxyresveratrol], 0.982; in that of `CC(=O)O[C@H]1C(=O)[C@@]2(C)[C@H]([C@H](OC(=O)c3ccccc3)[C@]3(O)C[C@H](O)C(C)=C1C3(C)C)[C@]1(OC(C)=O)CO[C@@H]1C[C@@H]2O` [Baccatin III], 0.968.
In the case of `CC(=O)OC(C)(C)/C=C/C(=O)[C@](C)(O)[C@H]1[C@H](O)C[C@@]2(C)[C@@H]3CC=C4[C@H](C[C@H](O)C(=O)C4(C)C)[C@]3(C)C(=O)C[C@]12C` [Cucurbitacin B], the cell viability was determined as 0.223.
Take `COc1ccc(/C=C2\CCCN=C2c2cccnc2)c(OC)c1` [GTS 21 dihydrochloride]: the cell viability worked out at 1.13.
With `Cn1c(COP(=O)(NCCBr)NCCBr)cnc1[N+](=O)[O-]` [Evofosfamide], the cell viability was found to be 1.15.
In the case of `CC1(C)C(=O)N(c2ccc(C#N)c(C(F)(F)F)c2)C(=O)N1CCCCO` it was 1.27; in that of `CC(C)[C@]12O[C@H]1[C@@H]1O[C@]13[C@]1(O[C@H]1C[C@H]1C4=C(CC[C@@]13C)C(=O)OC4)[C@@H]2O` [Triptolide], 0.121; in that of `Clc1ccc(C(OCCN2CCCCC2)c2ccccc2)cc1` (stereo not given) [Cloperastine hydrochloride], 1.15.
With `CCc1c2c(nc3ccccc13)-c1cc3c(c(=O)n1C2)COC(=O)[C@]3(O)CC` [7-Ethylcamptothecin], the cell viability is 0.054.
In the case of `CC(=O)OC12COC1CC(O)C1(C)C(=O)C(O)C3=C(C)C(O)CC(O)(C(OC(=O)c4ccccc4)C21)C3(C)C` (stereo not given) [10-Deacetylbaccatin III], the cell viability was determined as 1.13.
For `C/C=C(\C)C(=O)N[C@@H](c1ccccc1)[C@@H](O)C(=O)O[C@H]1C[C@@]2(O)[C@@H](OC(=O)c3ccccc3)[C@@H]3[C@]4(OC(C)=O)CO[C@@H]4C[C@H](O)[C@@]3(C)C(=O)[C@H](OC(C)=O)C(=C1C)C2(C)C` [Cephalomannine], the cell viability amounted to 0.129.
Regarding `O=C(CBr)c1ccc(O)cc1` [PTP Inhibitor I], the cell viability worked out at 1.01.
The value for `C/C(=C\c1csc(C)n1)[C@@H]1C[C@@H]2O[C@]2(C)CCC[C@H](C)[C@H](O)[C@@H](C)C(=O)C(C)(C)[C@@H](O)CC(=O)O1` [Epothilone B] was 0.141; that for `CC[C@@]1(O)C(=O)OCc2c1cc1n(c2=O)Cc2cc3ccccc3nc2-1` [(S)-(+)-Camptothecin] was 0.0882; that for `N#Cc1c(Oc2cccc(OS(=O)(=O)CCCC(F)(F)F)c2)cccc1C(F)(F)F` was 1.01.
Take `Cn1c(CCCCCCC(=O)NO)nc2cc(N(CCCl)CCCl)ccc21` [Minomustine]: the cell viability came to 1.12.
Turning to `COc1cc([C@@H]2c3cc4c(cc3[C@@H](O)[C@H]3COC(=O)[C@H]23)OCO4)cc(OC)c1O` [4'-Demethylepipodophyllotoxin], the cell viability was 0.402.
Take `CN(C(=O)/C=C/c1ccoc1)[C@@H]1CC[C@@]2(O)[C@H]3Cc4ccc(O)c5c4[C@@]2(CCN3CC2CC2)[C@H]1O5` [Nalfurafine hydrochloride]: the cell viability is 0.993.
The value for `COc1ccc(/C=C/c2cc(OC)cc(OC)c2)cc1` [Trimethoxystilbene] was 1.05.
For the molecule `C[C@H](Nc1ncnc2[nH]cnc12)c1nc2ccc(F)cc2c(=O)n1-c1ccccc1` [Acalisib], the cell viability was 1.02.
For the molecule `CC(C)[C@H](N)C(=O)N1CCC[C@H]1B(O)O` [Talabostat mesylate], the cell viability was 0.987.
As to `C/C(=C\c1csc(C)n1)[C@@H]1C[C@@H]2O[C@@H]2CCC[C@H](C)[C@H](O)[C@@H](C)C(=O)C(C)(C)[C@@H](O)CC(=O)O1` [Epothilone A], the cell viability came to 0.0991.
`C[C@]12CC[C@H](O)C[C@H]1CC[C@@H]1[C@@H]2CC[C@]2(C)[C@@H](c3ccc(=O)oc3)CC[C@]12O` [Bufalin]: the cell viability is 0.423.
Consider `C=C1CC[C@H]2[C@@H](/C=C(\C)C(=O)[C@@]3(O)C[C@H](C)[C@H](O)[C@@H]3[C@@H]1O)C2(C)C` [Lathyrol], for which the cell viability stood at 1.09.
In the case of `COc1cc([C@@H]2c3cc4c(cc3[C@H](O)[C@H]3COC(=O)[C@H]23)OCO4)cc(OC)c1O` [4'-Demethylpodophyllotoxin], the cell viability was 0.68.
On to `Cc1c([C@H](C)[C@@H]2NC[C@@H](C)C[C@H]2O)ccc2c1C[C@H]1[C@H]2CC=C2C[C@@H](O)CC[C@@]21C` [Veratramine], for which the cell viability amounted to 1.12.
As to `CN[C@@H](Cc1c[nH]c2ccccc12)C(=O)O` [Abrine], the cell viability came to 1.08.
Consider `C[C@H]1CCC2N(C1)C[C@H]1C3CC4[C@@H](CC(=O)C5C[C@@H](O)CC[C@@]54C)C3CCC1[C@]2(C)O` (stereo not given in full) [Peiminine], for which the cell viability is 1.12.
As to `O=C(O)CNC(=O)C1C(=O)N(C2CCCCC2)C(=O)N(C2CCCCC2)C1=O` [Daprodustat], the cell viability was found to be 1.04.
For the molecule `Clc1ccc(OC[C@H]2CCN2)cn1` [Tebanicline hydrochloride], the cell viability is 1.12.

(Values after the supplement of paper PMC10600219.)
